From the supplement of paper PMC6555819

How the values were obtained:
Test in all cases: PBM binding z-score (relative to random genomic background probes); higher = stronger binding; sequences stand for … in GC…GCGATTGACAGCGTAGAATGAAGG
[1] = system: PPARg:RXRa DBDmut IVT, anti-RXR (DBD mutation: RXRa K156A/R161A, NR concentration 270 nM, RXRa partner concentration 90 nM)
Procedure, shortened: (§1)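 Ligand-free nuclear receptor dimers were bound for 1 h to custom Agilent 4×180K protein-binding microarrays. Detection used antibodies against each partner (one per run). Binding z-scores rest on regression-normalized fluorescence, with random background probes as the reference.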

[2] = system: PPARg:RXRa IVT, anti-PPARg (NR concentration 270 nM, RXRa partner concentration 90 nM)
Procedure, shortened: as §1

[3] = system: PPARg DBDmut:RXRa IVT, anti-PPARg (DBD mutation: PPARg1 K132A/R137A, NR concentration 270 nM, RXRa partner concentration 90 nM)
Procedure, shortened: as §1

[4] = system: PPARg DBDmut IVT, anti-PPARg (DBD mutation: PPARg1 K132A/R137A, NR concentration 270 nM)
Procedure, shortened: as §1

[5] = system: PPARg homodimer (NR concentration 180 nM)
Procedure, shortened: as §1

[6] = system: PXR:RXRa (NR concentration 270 nM, RXRa partner concentration 90 nM)
Procedure, shortened: as §1

[7] = system: PXR homodimer (NR concentration 270 nM)
Procedure, shortened: as §1

[8] = system: RARa:RXR (NR concentration 270 nM, RXRa partner concentration 90 nM)
Procedure, shortened: as §1

[9] = system: RARa homodimer (NR concentration 270 nM)
Procedure, shortened: as §1

[10] = system: RARb:RXRa (NR concentration 270 nM, RXRa partner concentration 90 nM)
Procedure, shortened: as §1

[11] = system: RARb homodimer (NR concentration 270 nM)
Procedure, shortened: as §1

[12] = system: RARg:RXRa (NR concentration 270 nM, RXRa partner concentration 90 nM)
Procedure, shortened: as §1

[13] = system: RARg homodimer (NR concentration 270 nM)
Procedure, shortened: as §1

[14] = system: RXRa DBDmut IVT, anti-RXR (DBD mutation: RXRa K156A/R161A, NR concentration 90 nM)
Procedure, shortened: as §1

[15] = system: RXRa homodimer (NR concentration 180 nM)
Procedure, shortened: as §1

[16] = system: THRa:RXRa (NR concentration 90 nM, RXRa partner concentration 90 nM)
Procedure, shortened: as §1

[17] = system: THRa homodimer (NR concentration 90 nM)
Procedure, shortened: as §1

[18] = system: VDR homodimer (NR concentration 270 nM)
Procedure, shortened: as §1

Sequence	PBM binding z-score [1]	PBM binding z-score [2]	PBM binding z-score [3]	PBM binding z-score [4]	PBM binding z-score [5]	PBM binding z-score [6]	PBM binding z-score [7]	PBM binding z-score [8]	PBM binding z-score [9]	PBM binding z-score [10]	PBM binding z-score [11]	PBM binding z-score [12]	PBM binding z-score [13]	PBM binding z-score [14]	PBM binding z-score [15]	PBM binding z-score [16]	PBM binding z-score [17]	PBM binding z-score [18]
AGAACGAGGGCACGCTGAGTTGATAGCAGAGTAG	4.13	3.81	0.29	-0.41	0.297	1.28	-0.0574	0.83	0.0569	2.52	1.21	2.08	2.42	1.95	1.36	1.83	-0.0157	1.98
CGAACGATGGCATGAGTTGATAGCAAATGCCGAT	-0.534	-0.676	-0.379	-0.0268	0.126	-0.184	-0.0321	-0.0116	-0.0736	-0.391	-0.482	-0.189	-0.00968	0.0712	0.135	-0.2	-0.806	0.233
CCTCGGAGGACAACAGGAGGTGAGAGCTGCCAGA	0.262	0.245	-1.46	-1.64	-0.411	-0.513	-0.0477	-0.183	-0.132	1.13	1.05	0.71	1.35	-0.141	-0.117	1.44	0.525	-0.285
CGTCCAAGGTCAAAGGTGAGTGAAGAGATGACGG	4.29	5.13	0.48	-0.248	2.01	5.5	1.01	7.17	1.07	5.55	4.48	6.91	6.63	3.77	8.39	4.4	2.28	2.92
ACTTACGGGTCAACGAGGTTATTGCACGCGTATA	3.11	3.97	1.27	2.63	3.35	5.53	5.35	5.36	1.38	4.19	3.55	5.66	4.9	3.01	6.27	4.05	1.2	4.35
GCTTGTAGATCAAGGTGAAGAAAGACTAAGCTAA	1.63	1.6	-0.514	-0.503	-0.575	-0.352	-0.243	-0.339	-0.424	0.0933	-0.485	-0.139	-0.0485	-0.298	-0.15	1.04	0.0567	-0.307
TCTGCTAGGTCAGCGATGGTCAGCTAATCTGCTA	3.18	3.05	-0.711	-0.258	0.723	0.17	-1.61	1.31	-1.26	3.33	2.71	2.89	3.88	0.156	1.25	2.4	-0.062	-0.739
TAGCCTAGGTCATCGGGCCAGTATAGTACGCATC	1.44	3.19	0.181	-0.303	1.03	1.81	-0.265	2.58	-0.0244	3.9	3.22	4.32	4.38	0.957	3.29	2.96	1.16	0.811
CAGCCAAGGTCAGGGCCAGTATAGGAGGAACGTT	1.56	2.1	-0.336	-0.871	2.33	2.13	0.199	3.09	0.299	4.73	3.64	4.92	5.59	1.64	4	3.36	1.78	0.93
TATACAGGGTCAAAGGCCAGAGAACGAATGTCGA	2.4	4.67	1.74	1.99	2.58	4.27	0.698	6.02	1.1	4.27	3.31	5.7	5.34	2.75	7.14	3.4	0.635	2.34
CCAGACAGGTGAATGGTAACTCAGTCTGGTACGC	0.897	0.735	-0.452	-0.717	0.288	-0.4	-0.302	-0.379	-0.0506	0.381	-0.113	0.0397	0.189	-0.0115	0.0786	-0.333	-0.556	-0.492
CAAACTAGGTCAAGAGGTCAAATTCCGCTTCCCG	7.98	8.45	2.67	2.22	6.39	6.47	2.4	7.61	2.96	5.63	5.63	8.27	7.69	2.86	8.31	4.58	2.73	4.49
CGACCAAGGTCAGCAGGTCAGTGAAAGCGACGTG	2.72	3.64	-0.557	-0.609	2.7	3.18	-0.228	4.62	0.262	5.02	4.67	6.06	6.15	2.12	4.83	3.54	1.63	1.16
GCTGACGGGTCAAAGGTTATAGCATGAATAGAAT	1.23	4.56	0.893	0.679	3.42	5.8	0.288	8.03	0.75	4.63	3.04	6.46	4.08	1.66	9.14	3.85	-0.263	0.919
